Data from paper PMC5540273 (PLoS ONE, 2017).

Experiments:
Details in all cases: concentration: 1 μM, replicates: in singlicate; n = 1
[1] = test system: T1, PYK2
T1 construct: gene PTK2B

[2] = test system: QSK
[3] = test system: RAF1
[4] = test system: RET
[5] = test system: RIOK1
[6] = test system: RIOK2
[7] = test system: RIOK3
[8] = test system: RIPK1
[9] = test system: RIPK2
[10] = test system: RIPK4
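Note: KINOMEscan kinase panel screen.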

| Structure (SMILES) | %Inh [1] [%] | %Inh [2] [%] | %Inh [3] [%] | %Inh [4] [%] | %Inh [5] [%] | %Inh [6] [%] | %Inh [7] [%] | %Inh [8] [%] | %Inh [9] [%] | %Inh [10] [%] |
| --- | --- | --- | --- | --- | --- | --- | --- | --- | --- | --- |
| CSc1ccc(-c2cc3ncnc(SCC(=O)O)c3s2)cc1 | 13 | 0 | 0 | 8 | 0 | 0 | 0 | 0 | 0 | 0 |
| NCC(NC(=O)c1cc(-c2cn[nH]c2)c(-c2ccnc3[nH]ccc23)s1)c1ccccc1.O=C(O)C(F)(F)F.O=C(O)C(F)(F)F (centres unmarked) [GSK1325775] | 0 | 9 | 0 | 18 | 99.4 | 34 | 100 | 19 | 0 | 31 |
| c1ccc(-c2cc(-c3c[nH]nc3-c3ccccn3)ccn2)cc1 [GW576604] | 0 | 0 | 4 | 16 | 37 | 1 | 25 | 0 | 94.6 | 0 |
| O=C(Nc1cccc(-c2nn3ncccc3c2-c2ccnc(Nc3cccc(C(F)(F)F)c3)n2)c1)c1c(F)cccc1F [GSK299495] | 23 | 9 | 86 | 64 | 22 | 0 | 0 | 8 | 86 | 15 |
| O=c1cc(N2CCOCC2)nc2n(Cc3cccc4ccccc34)ccn12 [GSK2333389] | 17 | 7 | 0 | 80 | 8 | 47 | 0 | 0 | 0 | 0 |
| CN1c2ccc(NCc3ccc(F)cc3)cc2-c2c(cnn2C)S1(=O)=O | 0 | 10 | 1 | 0 | 10 | 0 | 0 | 3 | 0 | 0 |
| CNc1ncnc2[nH]ncc12 [SKF-18355] | 0 | 5 | 23 | 0 | 0 | 0 | 0 | 0 | 0 | 22 |
| COc1cc(Nc2nccc(N3CCC(NC(=O)c4cccc(NC(C)=O)c4)C3)n2)cc(OC)c1OC (centres unmarked) [GSK1379754] | 14 | 0 | 0 | 29 | 82 | 5 | 61 | 0 | 0 | 28 |
| COc1ccc(Nc2nccc(N3CCC(NC(=O)Nc4cc(C)ccc4C)C3)n2)cc1 (centres unmarked) [GSK1379741] | 7 | 1 | 13 | 52 | 25 | 0 | 0 | 0 | 14 | 8 |
| Cc1nnc(-c2ccc3occ(-c4ccc(C(C)O)cc4)c3c2)o1 (centres unmarked) | 2 | 5 | 100 | 11 | 0 | 36 | 0 | 1 | 20 | 0 |
| Cc1c2ccc(N(C)c3ccnc(Nc4cccc(S(N)(=O)=O)c4)n3)cc2nn1Cc1ccccc1.Cl.Cl [GW787226] | 9 | 0 | 94.5 | 99.9 | 0 | 15 | 0 | 36 | 95.9 | 0 |
| CC(C)Oc1ccc2c(-c3ccnc(Nc4ccc(N5CCN(C)CC5)cc4)n3)cnn2n1 [GW696155] | 42 | 23 | 0 | 56 | 99.9 | 90 | 95.4 | 40 | 15 | 27 |
| COc1ccc(S(=O)(=O)NC2CCN(c3cc(C)nc(Nc4cccc(C#N)c4)n3)CC2)cc1.O=C(O)C(F)(F)F [GSK1653539] | 1 | 6 | 0 | 0 | 5 | 0 | 0 | 5 | 0 | 0 |
| CC(=O)Nc1ccc(COc2ccc(Nc3ccnc4cc(-c5ccccn5)ccc34)cc2)cc1.Cl [GW440148] | 0 | 0 | 5 | 2 | 13 | 0 | 35 | 22 | 93.2 | 19 |
| O=C(c1ccc(-c2cc(-c3c[nH]nc3-c3ccccn3)ccn2)cc1)N1CCOCC1 [GW812171] | 0 | 0 | 9 | 0 | 8 | 0 | 7 | 0 | 1 | 2 |
| O=C(NCCNc1ccnc(Nc2ccc(F)cc2)n1)Nc1ccccc1F [GSK1379880] | 16 | 0 | 22 | 5 | 17 | 5 | 0 | 0 | 1 | 11 |
| Cc1ccc(NC(=O)c2ccnc(N3CCN(C)CC3)c2)cc1-c1ccc(C(=O)NCC2CC2)cc1 [GW775604] | 0 | 0 | 10 | 0 | 0 | 0 | 0 | 0 | 0 | 0 |
